Results taken from PubChem BioAssay AID588774 (The Scripps Research Institute Molecular Screening Center, 2011).
The source made the active and inactive calls.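 Rule for the calls: active = target enzyme inhibited at least 50% at a set dose, and selective over every off-target enzyme by a set factor; inactive = weaker inhibition or too little selectivity.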

System: not listed separately
Assay: pPAFAH inhibition and serine hydrolase selectivity, SAR follow-up, selectivity assay for pPAFAH inhibitor project, biochemical, gel-based, FP-Rh fluorescence, complex proteome, SAR compounds (AID 588774);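 for inhibition: 0% = DMSO-only band intensity and 100% = blank gel background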
Conditions: gel-based competitive ABPP, MW 32 kDa, anti-targets inhibited, at 10 µM

Compound	anti-target count
Cc1cc(N2CCN(C(=O)Oc3noc4cc(Cl)ccc34)CC2)c2ccccc2n1	4
O=C(Oc1noc2cc(Cl)ccc12)N1CCCCC1	2
Cc1cc(N2CCN(C(=O)Oc3ccc(-c4ccccc4)cc3)CC2)c2ccccc2n1	0
Cc1cc(N2CCN(C(=O)Oc3ccc(C4CCCC4)cc3)CC2)c2ccccc2n1	0
Cc1cc(N2CCN(C(=O)n3oc4cc(Cl)ccc4c3=O)CC2)c2ccccc2n1	3
Cc1cc(N2CCN(C(=O)n3ncc(-c4ccc(OC(F)(F)F)cc4)n3)CC2)c2ccccc2n1	9
Cc1cc(N2CCN(C(=O)Oc3ccc([N+](=O)[O-])cc3)CC2)c2ccccc2n1	2
Cc1cc(N2CCN(C(=O)n3ncc(-c4ccc([N+](=O)[O-])cc4)n3)CC2)c2ccccc2n1	9
O=C(Oc1noc2cc(Cl)ccc12)N1CCOCC1	3
Cc1cc(N2CCN(C(=O)n3ncc(-c4ccccc4)n3)CC2)c2ccccc2n1	9
O=C(N1CCOCC1)n1oc2cc(Cl)ccc2c1=O	6
COc1ccc(-c2cnn(C(=O)N3CCN(c4cc(C)nc5ccccc45)CC3)n2)cc1	8
Cc1cc(N2CCN(C(=O)Oc3ccc(-c4ccc(Br)cc4)cc3)CC2)c2ccccc2n1	0
Cc1cc(N2CCN(C(=O)Oc3ccc(-n4cccc4)cc3)CC2)c2ccccc2n1	0
Cc1cc(N2CCN(C(=O)n3ncc(-c4ccc(Cl)c(Cl)c4)n3)CC2)c2ccccc2n1	8
Cc1cc(N2CCN(C(=O)Oc3ccc(C4CCCCC4)cc3)CC2)c2ccccc2n1	0
Cc1cc(N2CCN(C(=O)Oc3ccc(C(F)(F)F)cc3)CC2)c2ccccc2n1	1

System: MW 32 kDa
Assay: as above
Conditions: gel-based competitive ABPP, at 10 µM, stronger effect = higher value

Compound	inhibition
Cc1cc(N2CCN(C(=O)Oc3noc4cc(Cl)ccc34)CC2)c2ccccc2n1	0% (inactive)
O=C(Oc1noc2cc(Cl)ccc12)N1CCCCC1	0% (inactive)
Cc1cc(N2CCN(C(=O)Oc3ccc(-c4ccccc4)cc3)CC2)c2ccccc2n1	0% (inactive)
Cc1cc(N2CCN(C(=O)Oc3ccc(C4CCCC4)cc3)CC2)c2ccccc2n1	0% (inactive)
Cc1cc(N2CCN(C(=O)n3oc4cc(Cl)ccc4c3=O)CC2)c2ccccc2n1	0% (inactive)
Cc1cc(N2CCN(C(=O)n3ncc(-c4ccc(OC(F)(F)F)cc4)n3)CC2)c2ccccc2n1	87% (inactive)
Cc1cc(N2CCN(C(=O)Oc3ccc([N+](=O)[O-])cc3)CC2)c2ccccc2n1	0% (inactive)
Cc1cc(N2CCN(C(=O)n3ncc(-c4ccc([N+](=O)[O-])cc4)n3)CC2)c2ccccc2n1	85% (inactive)
O=C(Oc1noc2cc(Cl)ccc12)N1CCOCC1	30% (inactive)
Cc1cc(N2CCN(C(=O)n3ncc(-c4ccccc4)n3)CC2)c2ccccc2n1	72% (inactive)
O=C(N1CCOCC1)n1oc2cc(Cl)ccc2c1=O	39% (inactive)
COc1ccc(-c2cnn(C(=O)N3CCN(c4cc(C)nc5ccccc45)CC3)n2)cc1	67% (inactive)
Cc1cc(N2CCN(C(=O)Oc3ccc(-c4ccc(Br)cc4)cc3)CC2)c2ccccc2n1	0% (inactive)
Cc1cc(N2CCN(C(=O)Oc3ccc(-n4cccc4)cc3)CC2)c2ccccc2n1	0% (inactive)
Cc1cc(N2CCN(C(=O)n3ncc(-c4ccc(Cl)c(Cl)c4)n3)CC2)c2ccccc2n1	50% (inactive)
Cc1cc(N2CCN(C(=O)Oc3ccc(C4CCCCC4)cc3)CC2)c2ccccc2n1	0% (inactive)
Cc1cc(N2CCN(C(=O)Oc3ccc(C(F)(F)F)cc3)CC2)c2ccccc2n1	0% (inactive)
